Calls of active or inactive are those of the source. The calls were made as follows: active = hit-call score of the fitted dose curve at least 0.9, where 1 is the maximum; inactive = score below 0.9.
Columns and labels:
[1] = read-out: Transforming growth factor beta 1 (TGFb1), TGFB1 (gene 7040); experiment: BSK_KF3CT_TGFb1: BioMAP Diversity Plus: KF3CT Assay for Transforming growth factor beta 1 (TGFb1) Biomarker Activity (AID 2283072); settings: primary human keratinocytes with fibroblasts; actives raise or lower the signal
How it was run: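 KF3CT co-culture (keratinocytes + fibroblasts), 24 h exposure → TGF-b1 ELISA → bidirectional fit, DMSO = baseline. Parallel SRB total-protein staining (0.1% SRB, 10% TCA fixation, 560 nm) for cytotoxicity.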

[2] = read-out: C-C motif chemokine 2 (Homo sapiens) (UniProt P13500); experiment: BSK_KF3CT_MCP1: BioMAP Diversity Plus: KF3CT Assay for Monocyte Chemoattractant Protein 1 (MCP1/CCL2) Biomarker Activity (AID 2283073); settings: primary human keratinocytes with fibroblasts; actives raise or lower the signal
How it was run: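 ELISA read-out of MCP-1, 24 h post-dose, in primary human skin keratinocytes co-cultured with fibroblasts. Parallel SRB staining monitors cytotoxicity; changes fitted both directions relative to DMSO.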

[3] = read-out: Matrix Metallopeptidase 9 (MMP9), MMP9 (gene 4318); experiment: BSK_KF3CT_MMP9: BioMAP Diversity Plus: KF3CT Assay for Matrix Metallopeptidase 9 (MMP9) Biomarker Activity (AID 2283074); settings: primary human keratinocytes with fibroblasts; actives raise or lower the signal;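 as to AC50: MMP9 protein level quantified by ELISA in the co-culture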
How it was run: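 Values come from bidirectional fitting relative to DMSO of MMP-9 levels, which were measured by ELISA. Measurements were taken 24 h after chemical dosing of a keratinocyte and foreskin fibroblast co-culture.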

[4] = read-out: urokinase plasminogen activator (uPA), PLAU (gene 5328); experiment: BSK_KF3CT_uPA: BioMAP Diversity Plus: KF3CT Assay for urokinase plasminogen activator (uPA) Biomarker Activity (AID 2283075); settings: primary human keratinocytes with fibroblasts; actives raise or lower the signal
How it was run: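 Values derive from bidirectional fitting against DMSO controls. Keratinocyte/foreskin fibroblast co-cultures received chemical; 24 h later uPA was detected by ELISA, with SRB total-protein staining in parallel wells for overt cytotoxicity.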

[5] = read-out: CD40, CD40 (gene 958); experiment: BSK_LPS_CD40: BioMAP Diversity Plus: LPS Assay for CD40 Biomarker Activity (AID 2283076); settings: primary human HUVEC with PBMC; actives raise or lower the signal
How it was run: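 In the LPS system of human endothelial cells with peripheral blood mononuclear cells, CD40 levels were read by ELISA 24 h post-treatment. Signal changes in either direction were fitted against the DMSO baseline, with parallel SRB protein staining.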

[6] = read-out: E-selectin (Homo sapiens) (UniProt P16581); experiment: BSK_LPS_Eselectin: BioMAP Diversity Plus: LPS Assay for Eselectin Biomarker Activity (AID 2283077); settings: primary human HUVEC with PBMC; actives raise or lower the signal
How it was run: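 E-selectin ELISA on LPS-stimulated endothelial cell/PBMC co-cultures, read 24 h post-treatment; gains and losses fitted against DMSO. Parallel SRB staining (0.1% SRB after 10% TCA fixation, 560 nm) flags overt cytotoxicity.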

[7] = read-out: Interleukin-8 (IL8), CXCL8 (gene 3576); experiment: BSK_LPS_IL8: BioMAP Diversity Plus: LPS Assay for Interleukin-8 (IL8) Biomarker Activity (AID 2283078); settings: primary human HUVEC with PBMC; actives raise or lower the signal
How it was run: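 ELISA read-out of IL-8 after 24 h chemical treatment of LPS-activated endothelial/PBMC human primary co-cultures. Changes either up or down relative to DMSO; overt cytotoxicity checked by sulforhodamine B staining in parallel wells.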

[8] = BSK_LPS_SRB: Viability Assessment in the BioMAP Diversity Plus: LPS Assay (AID 2283079); settings: primary human HUVEC with PBMC;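 also: total protein by sulforhodamine B absorbance as a cytotoxicity measure; measured one day after compound addition; fitted in both directions against DMSO so loss or gain of signal counts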
How it was run: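 SRB viability endpoint: cells fixed with 10% TCA, stained with 0.1% SRB, read at 560 nm, 24 h post-dose. HUVEC/PBMC co-culture; signal change in either direction scored relative to DMSO.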

[9] = read-out: Interleukin-1 alpha (IL1a), IL1A (gene 3552); experiment: BSK_LPS_IL1a: BioMAP Diversity Plus: LPS Assay for Interleukin-1 alpha (IL1a) Biomarker Activity (AID 2283080); settings: primary human HUVEC with PBMC; actives raise or lower the signal
How it was run: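 Readout is IL-1a level by ELISA, 24 h post-dose, fitted as gain or loss relative to DMSO. System: LPS-activated human primary co-culture of vascular endothelium and peripheral blood mononuclear cells, with parallel SRB total-protein cytotoxicity.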

[10] = read-out: Monocyte Chemoattractant Protein-1 (MCP1), CCL2 (gene 6347); experiment: BSK_LPS_MCP1: BioMAP Diversity Plus: LPS Assay for Monocyte Chemoattractant Protein-1 (MCP1) Biomarker Activity (AID 2283081); settings: primary human HUVEC with PBMC; actives raise or lower the signal
How it was run: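 Secreted MCP-1 read by ELISA at 24 h post-dosing in an LPS-activated co-culture of endothelial cells with peripheral blood mononuclear cells. Fits run in both directions, DMSO as baseline; parallel SRB staining tracks overt cytotoxicity.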

[11] = BSK_LPS_PGE2: BioMAP Diversity Plus: LPS Assay for Prostaglandin E2 (PGE2) Biomarker Activity (AID 2283082); settings: primary human HUVEC with PBMC; actives raise or lower the signal;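 as to AC50: secreted prostaglandin E2 measured by ELISA in LPS-stimulated co-culture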
How it was run: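 Compounds were added to the LPS co-culture of endothelium and PBMC, and PGE2 was measured by ELISA after 24 h. Responses in either direction were fitted with DMSO as baseline.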

[12] = read-out: Macrophage colony-stimulating factor (MCSF), CSF1 (gene 1435); experiment: BSK_LPS_MCSF: BioMAP Diversity Plus: LPS Assay for Macrophage colony-stimulating factor (MCSF) Biomarker Activity (AID 2283083); settings: primary human HUVEC with PBMC; actives raise or lower the signal
How it was run: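 Bidirectional fitting against DMSO was applied to M-CSF levels read by ELISA at 24 h post-dose. The system pairs human umbilical vein endothelium with peripheral blood mononuclear cells; parallel SRB staining tracked cytotoxicity.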

[13] = read-out: Tissue Factor, F3 (gene 2152); experiment: BSK_LPS_TissueFactor: BioMAP Diversity Plus: LPS Assay for Tissue Factor Biomarker Activity (AID 2283084); settings: primary human HUVEC with PBMC; actives raise or lower the signal
How it was run: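 Compound was added to an endothelial cell/PBMC co-culture, and after 24 h tissue factor (CD142) was read by ELISA. Gain or loss of signal was fitted against a DMSO baseline, and parallel SRB staining (560 nm) tracked overt cytotoxicity.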

[14] = read-out: Tumor necrosis factor (Homo sapiens) (UniProt P01375); experiment: BSK_LPS_TNFa: BioMAP Diversity Plus: LPS Assay for Tumour Necrosis Factor alpha (TNFa) Biomarker Activity (AID 2283085); settings: primary human HUVEC with PBMC; actives raise or lower the signal;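 as to AC50: TNFa protein level quantified by ELISA in the co-culture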
How it was run: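 Cells (umbilical vein endothelium plus peripheral blood mononuclear cells) were dosed with chemical, incubated 24 h, then TNFa was quantified by ELISA; values derive from bidirectional fitting with DMSO as baseline.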

[15] = read-out: Vascular cell adhesion molecule 1 (VCAM1), VCAM1 (gene 7412); experiment: BSK_LPS_VCAM1: BioMAP Diversity Plus: LPS Assay for Vascular cell adhesion molecule 1 (VCAM1) Biomarker Activity (AID 2283086); settings: primary human HUVEC with PBMC; actives raise or lower the signal
How it was run: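 Cells are dosed in an LPS-stimulated endothelial/mononuclear co-culture and, after 24 h, VCAM-1 is quantified by ELISA. Activity in either direction is fitted relative to the DMSO negative control.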

[16] = read-out: CD38, CD38 (gene 952); experiment: BSK_SAg_CD38: BioMAP Diversity Plus: SAg Assay for CD38 Biomarker Activity (AID 2283087); settings: primary human HUVEC with PBMC; actives raise or lower the signal
How it was run: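 CD38 quantified by ELISA (fluorescence) in a superantigen-activated endothelial cell–PBMC co-culture at 24 h post-dose. Activity fitted in both directions relative to DMSO; parallel SRB and Alamar Blue cytotoxicity read-outs.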

[17] = read-out: CD40, CD40 (gene 958); experiment: BSK_SAg_CD40: BioMAP Diversity Plus: SAg Assay for CD40 Biomarker Activity (AID 2283088); settings: primary human HUVEC with PBMC; actives raise or lower the signal
How it was run: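 CD40 is measured by fluorescence ELISA in an endothelial/PBMC primary human co-culture at 24 h post-dose. Fitting is bidirectional, DMSO baseline. Parallel SRB staining (560 nm) flags cytotoxicity.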

[18] = read-out: CD69, CD69 (gene 969); experiment: BSK_SAg_CD69: BioMAP Diversity Plus: SAg Assay for CD69 Biomarker Activity (AID 2283089); settings: primary human HUVEC with PBMC; actives raise or lower the signal
How it was run: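 ELISA, fluorescence read-out: CD69 on human umbilical vein endothelial cell + PBMC co-culture, 24 h post-dosing. Gain or loss of signal fitted bidirectionally against DMSO baseline.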

[19] = read-out: Monocyte Chemoattractant Protein-1 (MCP1), CCL2 (gene 6347); experiment: BSK_SAg_MCP1: BioMAP Diversity Plus: SAg Assay for Monocyte Chemoattractant Protein-1 (MCP1) Biomarker Activity (AID 2283090); settings: primary human HUVEC with PBMC; actives raise or lower the signal
How it was run: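 Values derive from bidirectional fitting of ELISA-measured MCP1 against DMSO controls. Readings were taken 24 h after dosing human vascular endothelial cells co-cultured with peripheral blood mononuclear cells under superantigen stimulation.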

[20] = read-out: E-selectin (Homo sapiens) (UniProt P16581); experiment: BSK_SAg_Eselectin: BioMAP Diversity Plus: SAg Assay for Eselectin Biomarker Activity (AID 2283091); settings: primary human HUVEC with PBMC; actives raise or lower the signal
How it was run: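 Cell-surface E-selectin is read by ELISA at 24 h in the SAg co-culture of HUVEC and PBMC. Curves are fitted in both directions relative to DMSO. Parallel SRB total-protein staining tracks overt toxicity.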

Measured: AC50

Sequence of E-selectin (Homo sapiens) (P16581 whole entry, looked up): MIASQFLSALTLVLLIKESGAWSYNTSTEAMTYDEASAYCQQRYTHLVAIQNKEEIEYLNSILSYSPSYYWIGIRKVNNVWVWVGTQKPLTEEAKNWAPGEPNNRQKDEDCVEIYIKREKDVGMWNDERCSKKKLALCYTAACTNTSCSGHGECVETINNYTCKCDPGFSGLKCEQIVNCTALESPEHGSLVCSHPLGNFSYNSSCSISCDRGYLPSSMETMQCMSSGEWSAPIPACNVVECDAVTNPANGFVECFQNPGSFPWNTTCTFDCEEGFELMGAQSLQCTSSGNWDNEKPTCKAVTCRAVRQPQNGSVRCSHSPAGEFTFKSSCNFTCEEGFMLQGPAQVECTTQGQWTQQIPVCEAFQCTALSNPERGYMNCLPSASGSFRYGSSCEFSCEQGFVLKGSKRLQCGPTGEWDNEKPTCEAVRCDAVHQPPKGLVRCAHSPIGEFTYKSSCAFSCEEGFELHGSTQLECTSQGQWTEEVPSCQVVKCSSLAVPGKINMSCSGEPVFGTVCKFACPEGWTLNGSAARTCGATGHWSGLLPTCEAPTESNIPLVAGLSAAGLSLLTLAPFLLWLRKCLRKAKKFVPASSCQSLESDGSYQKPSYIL
Sequence of Tumor necrosis factor (Homo sapiens) (P01375 whole entry, looked up): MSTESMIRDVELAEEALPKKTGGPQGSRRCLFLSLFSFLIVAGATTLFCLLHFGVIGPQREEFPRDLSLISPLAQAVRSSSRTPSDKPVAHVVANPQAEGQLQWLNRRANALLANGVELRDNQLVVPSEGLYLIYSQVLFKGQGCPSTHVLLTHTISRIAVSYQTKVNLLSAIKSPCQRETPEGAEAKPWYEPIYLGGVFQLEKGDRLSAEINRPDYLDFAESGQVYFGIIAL

COC(=O)c1ccc(CNS(C)(=O)=O)cc1S(=O)(=O)NC(=O)Nc1nc(OC)cc(OC)n1
inactive: [1] | [2] | [3] | [4] | [5] | [6] | [7] | [8] | [9] | [10] | [11] | [12] | [13] | [14] | [15] | [16] | [17] | [18] | [19] | [20]

CN(C)C(=O)Nc1ccc(Cl)c(Cl)c1
inactive: [1] | [2] | [3] | [4] | [5] | [6] | [7] | [9] | [10] | [12] | [13] | [14] | [15] | [16] | [17] | [18] | [19] | [20]
active: [11] 7.82 µM

CCCCCOC(=O)COc1cc(N2C(=O)C3=C(CCCC3)C2=O)c(F)cc1Cl
active: [3] 20 µM | [5] 16 µM | [7] 20 µM | [13] 27.8 µM | [14] 20 µM | [15] 15 µM | [17] 20 µM | [20] 15.8 µM
inactive: [1] | [2] | [4] | [6] | [9] | [10] | [11] | [12] | [16] | [18] | [19]

O=C(O)c1ccccc1
inactive: [1] | [2] | [3] | [4] | [5] | [6] | [7] | [9] | [10] | [11] | [12] | [13] | [14] | [15] | [16] | [17] | [18] | [19] | [20]

CCNc1nc(N)nc(Cl)n1
active: [14] 14.3 µM
inactive: [1] | [2] | [3] | [4] | [5] | [6] | [7] | [9] | [10] | [11] | [12] | [13] | [15] | [16] | [17] | [18] | [19] | [20]

COC(=O)c1cccc(C)c1S(=O)(=O)NC(=O)Nc1nc(OCC(F)(F)F)nc(N(C)C)n1
inactive: [1] | [2] | [3] | [4] | [5] | [6] | [7] | [8] | [10] | [11] | [12] | [13] | [14] | [15] | [16] | [17] | [18] | [19] | [20]
